Pf growth 48h – inhibits P. falciparum growth in the first generation, 48 h. P. falciparum luciferase growth in erythrocytes, 48 h. Potency, µM (doses to about 28.7 µM), inactives show top-dose activity change, negative = inhibition, hits mostly inhibitors. 310,000 compounds, 5.9% hits. AID 504832; further: potency means the concentration at half of the fitted maximal effect; on the % scale 0 is the no-effect control and ±100 the full control effect
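Parasite viability was followed by luminescence of a genomically integrated firefly luciferase. Cultures held 0.1% parasitemia at 2% hematocrit (final), incubated under 5% CO2 at 37 C.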
Pf growth 96h – P. falciparum growth inhibition at 96 hours. AID 504834. Potency, µM (series often up to 28.7 µM), for inactives: at the highest dose activity change, negative = inhibition, most hits filed as inhibitors. P. falciparum luciferase reporter growth, 96 h. 320,000 compounds, 6.9% hits; further: potency means the concentration at half of the fitted maximal effect; on the % scale 0 is the no-effect control and ±100 the full control effect
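P. falciparum expressing integrated firefly luciferase, in erythrocytes at 2% hematocrit, 0.05% parasitemia, incubated with compounds 96 h at 37 C, 5% CO2. Growth inhibition read as loss of luminescence; two-generation exposure targets delayed-death apicoplast inhibitors.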
HCMV antiviral – human cytomegalovirus inhibition; HFF cells, HCMV-luciferase reporter, 72 h; stronger effect = lower value; activity change, negative = inhibition, % at 57.5 µM; 410,000 compounds, 4.5% hits; AID 1259415; in the data active means activity change below about -60%; inconclusive means no clear call, values can overlap the other calls; inactive means above about -39%; further: on the % scale 0 is the no-effect control and ±100 the full control effect
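After 16 h attachment at 37C, HFF cells received test compound and HCMV-luciferase (1 PFU/cell); reporter luminescence read 72 h later, data normalized against buffer-only and known inhibitor Salinomycin.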
Shiga toxin inh – blocks Shiga toxin action in Vero cells; 290,000 compounds, 9.2% hits; Vero cells, Shiga toxin protein synthesis inhibition reporter; inhibition, % at 38.7 µM; in the data active means inhibition mostly above about 28%, no sharp cut-off; inactive means mostly below about 43%; further: 0% is about no effect
CHX counter – counter-screen for Shiga toxin inhibitors: cycloheximide protein synthesis inhibition; cell reporter, cycloheximide protein synthesis inhibition counterscreen; max response, %; 300,000 compounds, 12% hits; AID 2314; in the data active means max response mostly above about 13%, no sharp cut-off; inactive means mostly below about 14%; further: read at 38.3 µM for the half of the compounds with a filed dose; 0% is about no effect
* = called active by the depositor; ! = not active in a repeat. Only some compounds are listed: those with a hit (about 20% of all), similar ones and a draw of the others. Unless noted, the call rests on the fitted dose curve; in most records, active means well fitted inhibition curve with a large enough effect; inconclusive means small, poorly fitted or top-dose-only effect, or another doubt; inactive means no such curve, though single readings can be large or run the other way.

How did COC(=O)[C@@H](NC(=O)c1cc(COc2cncc(Cl)c2)on1)c1ccccc1 do in these assays?
Pf growth 48h: 10.0%; Pf growth 96h: -9.5%; HCMV antiviral: 22.7; Shiga toxin inh: 33.8; CHX counter: 39.6*

What do the screens show for `O=C(OCC(=O)C12CC3CC(CC(C3)C1)C2)c1ccccn1`?
Pf growth 48h: 18.9%; Pf growth 96h: 48.7%; HCMV antiviral: -16.3; Shiga toxin inh: -10.0; CHX counter: 12.5

What do the screens show for `Cc1ccc(NC(=O)C2CCCN(c3ncnc4c3nc3n4CCCCC3)C2)cc1F` (stereo not drawn)?
HCMV antiviral: -30.1

What do the screens show for `O=C(Cn1nc(C(F)F)cc1C1CC1)NCCC1=CCCCC1`?
Pf growth 48h: -27.3%; Pf growth 96h: 3.29µM*; HCMV antiviral: -7.1; Shiga toxin inh: -27.8; CHX counter: -1.5

How did CC(=O)Cc1nsc(NC(=O)c2ccc(-c3ccc(Cl)c(C(F)(F)F)c3)o2)n1 do in these assays?
Pf growth 48h: -0.1%; Pf growth 96h: 20.7%; Shiga toxin inh: 20.1; CHX counter: -1.3

Results for C=C(C)Cn1c(Sc2nc3ccccc3[nH]2)nc2c1c(=O)[nH]c(=O)n2C ?
Pf growth 96h: -21.2%; HCMV antiviral: -25.0; Shiga toxin inh: 19.8; CHX counter: 17.6

How did CCC(C)c1ccc(NC(=O)C2CCCN(c3ncccn3)C2)cc1 (stereo not drawn) do in these assays?
Pf growth 48h: -8.2%; Pf growth 96h: 8.2%; HCMV antiviral: -15.4; Shiga toxin inh: 50.1*; CHX counter: 33.0*

How did Cc1cc(OCCOCCNCc2ccccc2)ccc1C(C)C do in these assays?
Pf growth 48h: inconclusive; Pf growth 96h: 7.38µM*; HCMV antiviral: -8.7; CHX counter: -1.5

How did CCOc1ccc(NCC(=O)c2ccc(C)cc2)cc1 do in these assays?
Pf growth 48h: -8.4%; Pf growth 96h: -10.2%; HCMV antiviral: inconclusive; Shiga toxin inh: 63.4*; CHX counter: 15.6*

Results for CCOC(=O)c1ccc(NC(=O)c2c(C)[nH]c(C(=O)OCC)c2C)cc1 ?
Pf growth 48h: inconclusive; Pf growth 96h: 58.0%; HCMV antiviral: 35.9; Shiga toxin inh: -6.6; CHX counter: -2.3

How did COCCCNC(=O)C1CCN(C(=O)c2cc3sccc3n2Cc2ccc(F)cc2)CC1 do in these assays?
Pf growth 96h: inconclusive; Shiga toxin inh: -12.8; CHX counter: -2.0

How did COc1ccc(OC)c(C(=O)COC(=O)c2ccccc2O)c1 do in these assays?
Pf growth 48h: 3.8%; Pf growth 96h: 0.2%; HCMV antiviral: 12.3; Shiga toxin inh: 110.3*; CHX counter: 15.6*

How did COc1cc(C(=O)NCC2CCCO2)ccc1OCc1ccccc1 (stereo not drawn) do in these assays?
Pf growth 48h: -7.3%; Pf growth 96h: 3.8%; HCMV antiviral: 54.9; Shiga toxin inh: 10.1; CHX counter: 6.3

What do the screens show for `CCOC(=O)c1c(C)n(Cc2ccc3c(c2)OCO3)c2ccc(O)cc12`?
Pf growth 48h: 0.5%; HCMV antiviral: 8.8; Shiga toxin inh: 38.2; CHX counter: 30.2*

Results for Cc1nc(CS(=O)(=O)c2ccccc2)cc(Sc2ccccc2Cl)n1 ?
Pf growth 48h: -0.3%; Pf growth 96h: 14.4%; HCMV antiviral: 30.9; Shiga toxin inh: 104.6*; CHX counter: 38.0*

Results for CCN(CC)C(=O)Cn1c(=O)cc(C)c2c(C)nn(C)c21 ?
HCMV antiviral: 5.4

Results for COc1ccccc1C(=O)NCCC(=O)NCCC12CC3CC(CC(C3)C1)C2 ?
Pf growth 48h: 0.7%; Pf growth 96h: -22.8%; HCMV antiviral: -18.2; Shiga toxin inh: -7.5; CHX counter: 0.9

What do the screens show for `CCc1c(C)nc2nncn2c1Nc1ccc(C(C)C)cc1`?
HCMV antiviral: -15.8

Results for CC(C)NS(=O)(=O)c1ccc(NC(=S)NC(=O)c2ccc(-c3ccccc3)cc2)cc1 ?
Pf growth 48h: 6.57µM*; Pf growth 96h: 2.62µM*; HCMV antiviral: -18.6; Shiga toxin inh: -5.6; CHX counter: 7.5

How did CCN(c1ccc(C)c(C)c1)S(=O)(=O)c1c(C)[nH]c(=O)[nH]c1=O do in these assays?
Pf growth 48h: -8.0%; HCMV antiviral: 7.1; Shiga toxin inh: -11.3; CHX counter: 7.1

What do the screens show for `Cc1ccc(CN2CCN(Cc3cnn(-c4ccc(Cl)cc4)c3)CC2CCO)o1` (stereo not drawn)?
Pf growth 48h: 1.4%; Pf growth 96h: inconclusive; HCMV antiviral: -13.7; Shiga toxin inh: -4.2; CHX counter: 2.6

Results for COC(=O)C[C@@H]1C=C[C@@H](NC(=O)c2ccccc2F)[C@@H](CO)O1 ?
HCMV antiviral: 2.2

Results for Cc1ccc2oc(-c3cccc(NC(=O)/C=C/c4cccc([N+](=O)[O-])c4)c3C)nc2c1 ?
Pf growth 48h: inconclusive; Pf growth 96h: 2.33µM*; HCMV antiviral: 85.7; Shiga toxin inh: 97.0*; CHX counter: 57.3*

What do the screens show for `Cc1c(NC(=O)c2ccc(Br)o2)c(=O)n(-c2ccccc2)n1C`?
Pf growth 48h: 5.2%; HCMV antiviral: -22.4; Shiga toxin inh: -12.6; CHX counter: -1.4

Results for CC(=O)C1=C(C)Nc2cc(C(F)(F)F)ccc2S1 ?
Pf growth 48h: 2.8%; Pf growth 96h: -4.3%; HCMV antiviral: 48.6; Shiga toxin inh: 21.0; CHX counter: -3.1

How did COc1cccc(NC(=O)c2cccc(C(=O)Nc3cccc(OC)c3)c2)c1 do in these assays?
Pf growth 48h: 70.2%; Pf growth 96h: -26.3%; HCMV antiviral: -16.9; Shiga toxin inh: 1.2; CHX counter: 6.7

How did O=C1N/C(=C/c2ccsc2)C(=O)N1c1ccccc1 do in these assays?
Pf growth 48h: 79.4%; Pf growth 96h: inconclusive; HCMV antiviral: 6.0; Shiga toxin inh: 47.2*; CHX counter: 26.0*

What do the screens show for `COc1ccc(C2NN=C(c3c[nH]c4ccccc34)C2O)cc1` (stereo not drawn)?
Pf growth 48h: inconclusive; Pf growth 96h: inconclusive; HCMV antiviral: 115.0; Shiga toxin inh: 38.3*; CHX counter: 36.1*

How did COc1ccc(OC)c(NC(=O)c2ccc(OC3CSC3)cc2)c1 do in these assays?
Pf growth 48h: 11.5%; Pf growth 96h: -6.0%; HCMV antiviral: 22.7; Shiga toxin inh: 28.2; CHX counter: 20.6*

Results for Cc1ccc(C)c(OCC(=O)Nc2ccc3c(c2)OCO3)c1C ?
Pf growth 48h: -28.9%; Pf growth 96h: -23.5%; HCMV antiviral: 67.4; Shiga toxin inh: 9.7; CHX counter: 6.9

Results for O=c1cccc2n1CC1CC2CN(Cc2c(Cl)cccc2Cl)C1 (stereo not drawn) ?
Pf growth 48h: -14.0%; HCMV antiviral: -12.0; Shiga toxin inh: -5.3; CHX counter: -7.2

Results for O=C(Nc1ccc(Cl)c([N+](=O)[O-])c1)c1ccc(NCCCN2CCOCC2)c([N+](=O)[O-])c1 ?
Pf growth 48h: 14.7µM*; Pf growth 96h: inconclusive; HCMV antiviral: -20.5; Shiga toxin inh: -5.3; CHX counter: 6.7
